A short description of assay [1]: ATG_CMV_CIS: Attagene CIS-FACTORIAL HepG2 Assay for human CMV (Internal Marker) (AID 2282928).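 Note: endpoint acts as a background internal control marker rather than a target.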 The conditions noted are these: HepG2 CMV promoter reporter, transcription factor profiling; actives raise or lower the signal. The gist of the method: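 24 h chemical treatment, HepG2 with transient multi-reporter transfection; RNA → oligo(dT) RT → PCR → 6-FAM extension → HpaI digest → CE fluorescence. Bidirectional fit, DMSO negative control.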

Assay [2] in a line: ATG_ISRE_CIS: Attagene CIS-FACTORIAL HepG2 Assay for human Interferon Regulatory Factor 1 (IRF1) binding to an Interferon-Stimulated Response Element (ISRE) (AID 2282948). The conditions noted are these: HepG2 ISRE cis-reporter (Attagene), mRNA transcription readout; actives raise or lower the signal. The essentials:
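Multiplexed mRNA reporter readout in human liver HepG2 cells: cis-element-driven reporters transfected, compound added for 24 h, transcripts amplified, fluorescently labelled and sized by capillary electrophoresis; curve fitting bidirectional against DMSO.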

Assay [3] is described as follows: ATG_M_32_CIS: Attagene CIS-FACTORIAL HepG2 Assay for M32 Transcription Factor (Internal Marker) (AID 2282949).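 Note: background control marker of the multiplexed CIS panel rather than a real target.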 The conditions noted are these: HepG2 Attagene cis-factorial M32 reporter, mRNA; actives raise or lower the signal. The essentials:
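HepG2 human liver cells transiently transfected with cis-promoter-driven multiple reporter transcription units, dosed 24 h. Reporter mRNA quantified by RT-PCR, FAM-labelled primer extension, HpaI digest and capillary electrophoresis; bidirectional fit versus DMSO baseline.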

The target in assay [4] is Hepatocyte nuclear factor 6 (Homo sapiens) (UniProt Q9UBC0). As to the kind of experiment: ATG_HNF6_CIS: Attagene CIS-FACTORIAL HepG2 Assay for human Hepatocyte Nuclear Factor 6 (HNF6) (AID 2282952). The following applies: HepG2 Attagene cis-factorial HNF6 reporter transcription; actives raise or lower the signal. The essentials:
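Activity values derive from bidirectional fitting against DMSO of reporter mRNA levels, measured by capillary electrophoresis of labelled RT-PCR products from HepG2 cells exposed 24 h.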

Assay [5] addresses Heat shock factor protein 1 (Homo sapiens) (UniProt Q00613). Nature of the assay: ATG_HSE_CIS: Attagene CIS-FACTORIAL HepG2 Assay for human Heat Shock Transcription Factor 1 (HSE) (AID 2282953). The following applies: HepG2 HSE cis-reporter, Attagene RNA transcription; actives raise or lower the signal. The essentials: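 After a 24 h incubation with test chemical, transfected HepG2 cells were harvested for RNA; reporter transcripts were measured by RT-PCR and capillary electrophoresis. Values reflect gain or loss of signal relative to DMSO.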

Assay [6] can be described thus: ATG_RORE_CIS: Attagene CIS-FACTORIAL HepG2 Assay for human RAR-related Orphan Receptor Element (RORE) (AID 2282959). The conditions noted are these: HepG2 Attagene cis-factorial RORE reporter, mRNA; actives raise or lower the signal. The essentials:
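Cells were HepG2 carrying transfected cis-regulated reporter constructs, dosed for 24 hours. Total RNA was reverse-transcribed and reporter cDNA amplified, fluorescently labeled and sized by capillary electrophoresis. Activity was fitted bidirectionally relative to DMSO.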

Assay [7] has as its target Signal transducer and activator of transcription 3 (Homo sapiens) (UniProt P40763). As to the kind of experiment: ATG_STAT3_CIS: Attagene CIS-FACTORIAL HepG2 Assay for human Signal Transducer and Activator of Transcription 3 (STAT3) (AID 2282963). The conditions noted are these: HepG2, Attagene cis-factorial STAT3 reporter transcription; actives raise or lower the signal. The gist of the method:
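HepG2, MRTU-transfected, 24 h dosing. RNA → RT → PCR → FAM label → HpaI → CE. Bidirectional fit vs DMSO.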

The nature of assay [8]: ATG_TA_CIS: Attagene CIS-FACTORIAL HepG2 Assay for human TA Basal Promoter (AID 2282964). The following applies: HepG2 Attagene CIS-factorial TA basal promoter reporter; actives raise or lower the signal. The gist of the method: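 Multiplexed mRNA reporter assay, HepG2, 24 h. Reporter cDNA amplified, 6-FAM primer-extended, HpaI-cut, CE-sized; DMSO = negative control and baseline.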

Assay [9] is described as follows: ATG_TCF_b_cat_CIS: Attagene CIS-FACTORIAL HepG2 Assay for human T-Cell-Factor with beta-catenin (TCF/b-cat) (AID 2282965). The following applies: HepG2 TCF/beta-catenin cis-reporter transcription, actives raise or lower the signal. The essentials: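 In this cis-format system, transfected HepG2 cells report endogenous transcription factor activity. Readout after 24 h exposure is reporter transcript abundance from RT-PCR and capillary electrophoresis, analysed for gain or loss of signal versus DMSO.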

A short description of assay [10]: ATG_TAL_CIS: Attagene CIS-FACTORIAL HepG2 Assay for human TAL Basal Promoter (AID 2282966).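 Note: background control endpoint measuring basal TAL promoter reporter mRNA not a specific factor.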 The conditions noted are these: HepG2 Attagene cis-factorial TAL promoter reporter; actives raise or lower the signal. The essentials:
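Transiently transfected HepG2 (cis-regulated reporter units), 24 h treatment, mRNA read by fluorescent CE after RT-PCR; bidirectional fit, DMSO baseline.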

The nature of assay [11]: ATG_TGFb_CIS: Attagene CIS-FACTORIAL HepG2 Assay for human Transforming Growth Factor (TGF) (AID 2282967). The following applies: HepG2 Attagene CIS TGFb reporter, mRNA transcription; actives raise or lower the signal. The essentials: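 Transcript-level reporter readout: HepG2 transfectants, 24 h exposure, RNA to cDNA, reporter-specific PCR, fluorescent primer extension, capillary sizing against ROX standards. Gain- or loss-of-signal relative to DMSO.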

Assay [12] in a line: ATG_VDRE_CIS: Attagene CIS-FACTORIAL HepG2 Assay for human Vitamin D Receptor Element (VDRE) (AID 2282968). The conditions noted are these: HepG2 VDRE cis-reporter transcription, actives raise or lower the signal. The gist of the method:
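Steps: transfect HepG2 with multiple reporter transcription units; dose chemicals 24 h; isolate RNA; RT-PCR; label with 6-FAM primer extension; HpaI digest; capillary electrophoresis. Curves fitted both directions against DMSO.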

Assay [13] addresses X-box-binding protein 1 (Homo sapiens) (UniProt P17861). Nature of the assay: ATG_Xbp1_CIS: Attagene CIS-FACTORIAL HepG2 Assay for human X-box Binding Protein 1 (XBP1) (AID 2282972). The conditions noted are these: HepG2 XBP1 cis-element reporter, Attagene multiplex; actives raise or lower the signal. The essentials: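 Multiplexed cis-reporter readout in transfected HepG2 liver cells. Exposure lasted 24 hours. Activity in either direction was fitted against DMSO as negative control and baseline.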

The target in assay [14] is Transcriptional activator Myb (Homo sapiens) (UniProt P10242). Nature of the assay: ATG_Myb_CIS: Attagene CIS-FACTORIAL HepG2 Assay for human Myeloblastosis (Myb) Proto-Oncogene Transcription Factor (AID 2282986). The conditions noted are these: HepG2 Attagene CIS-FACTORIAL Myb reporter transcription; actives raise or lower the signal. The essentials: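 Steps: transfect HepG2 with cis-regulated reporter units; dose with chemical for 24 h; isolate RNA, reverse-transcribe, PCR-amplify and FAM-label reporter sequences; digest with HpaI; resolve by capillary electrophoresis. Activity fitted in both directions relative to DMSO.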

Assay [15] deals with Nuclear respiratory factor 1 (Homo sapiens) (UniProt Q16656). As to the kind of experiment: ATG_NRF1_CIS: Attagene CIS-FACTORIAL HepG2 Assay for human Nuclear Respiratory Factor 1 (NRF1) Orphan Gene (AID 2282987). The following applies: HepG2 NRF1 cis-element reporter, Attagene multiplex; actives raise or lower the signal. The gist of the method: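 Fluorescence intensity of labelled reporter cDNA fragments, resolved by capillary electrophoresis, served as readout for NRF1 cis-element activity. Transiently transfected HepG2 cells were dosed for 24 hours; activity in either direction was fitted against DMSO negative control.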

The target of assay [16] is Myc proto-oncogene protein (Homo sapiens) (UniProt P01106). As to the kind of experiment: ATG_Myc_CIS: Attagene CIS-FACTORIAL HepG2 Assay for human Myelocytomatosis (Myc) Proto-Oncogene Transcription Factor (AID 2282990). The following applies: HepG2, Attagene cis-reporter transcription factor activity; actives raise or lower the signal. The gist of the method: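 DMSO-normalised, bidirectionally fitted reporter mRNA signal. HepG2 cells transfected with cis reporter constructs, treated 24 h; transcripts detected by RT-PCR, 6-FAM primer extension and CE.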

Assay [17] in a line: ATG_NF_kB_CIS: Attagene CIS-FACTORIAL HepG2 Assay for human Nuclear Factor Kappa B (NF-kB) (AID 2282991). The conditions noted are these: HepG2 Attagene cis-factorial NF-kB reporter mRNA; actives raise or lower the signal. The gist of the method: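 Endogenous transcription factor activity in HepG2 was captured via cis-regulated reporter constructs; after 24 h dosing, reporter mRNA was reverse-transcribed, amplified, fluorescently labelled and sized by capillary electrophoresis, with activity fitted bidirectionally relative to DMSO.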

The nature of assay [18]: ATG_NRF2_ARE_CIS: Attagene CIS-FACTORIAL HepG2 Assay for human Nuclear Factor Erythroid 2 Related Factor 2 (NFR2) response to Antioxidant Response Elements (ARE) (AID 2282992). The conditions noted are these: HepG2 Attagene ARE/NRF2 reporter, transcription factor activity; actives raise or lower the signal. The gist of the method: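 Endogenous transcription factor activity in human liver HepG2 cells is tracked via a cis-element-driven reporter within a multiplexed set. mRNA induction is read by RT-PCR and capillary electrophoresis after 24 h, with DMSO as baseline.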

Assay [19] can be described thus: ATG_Oct_MLP_CIS: Attagene CIS-FACTORIAL HepG2 Assay for human Octamer-Binding Transcription Factor (Oct) (AID 2282993). The following applies: HepG2 Attagene cis-factorial Oct reporter, mRNA; actives raise or lower the signal. The essentials:
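Cells of the HepG2 line express promoter-controlled reporter sequences whose mRNA levels, after 24 h treatment, are measured by RT-PCR and capillary electrophoresis. Increases and decreases are scored relative to DMSO.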

Assay [20] deals with Cellular tumor antigen p53 (Homo sapiens) (UniProt P04637). As to the kind of experiment: ATG_p53_CIS: Attagene CIS-FACTORIAL HepG2 Assay for human p53 Transcription Factor (AID 2282994). The following applies: HepG2 p53 cis-element reporter, Attagene mRNA; actives raise or lower the signal. The gist of the method:
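Steps: transfect HepG2 with multiplexed cis reporter constructs; dose chemicals 24 h; extract RNA, reverse-transcribe, PCR-amplify reporter sequences; FAM-label, HpaI-digest, resolve fragments by CE. Activity fitted both directions relative to DMSO.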

Active and inactive are the calls of the source. Rule for the calls: active = hit-call score of the fitted dose curve at least 0.9, where 1 is the maximum; inactive = score below 0.9.

Signal transducer and activator of transcription 3 (Homo sapiens), sequence (P40763 whole entry, looked up): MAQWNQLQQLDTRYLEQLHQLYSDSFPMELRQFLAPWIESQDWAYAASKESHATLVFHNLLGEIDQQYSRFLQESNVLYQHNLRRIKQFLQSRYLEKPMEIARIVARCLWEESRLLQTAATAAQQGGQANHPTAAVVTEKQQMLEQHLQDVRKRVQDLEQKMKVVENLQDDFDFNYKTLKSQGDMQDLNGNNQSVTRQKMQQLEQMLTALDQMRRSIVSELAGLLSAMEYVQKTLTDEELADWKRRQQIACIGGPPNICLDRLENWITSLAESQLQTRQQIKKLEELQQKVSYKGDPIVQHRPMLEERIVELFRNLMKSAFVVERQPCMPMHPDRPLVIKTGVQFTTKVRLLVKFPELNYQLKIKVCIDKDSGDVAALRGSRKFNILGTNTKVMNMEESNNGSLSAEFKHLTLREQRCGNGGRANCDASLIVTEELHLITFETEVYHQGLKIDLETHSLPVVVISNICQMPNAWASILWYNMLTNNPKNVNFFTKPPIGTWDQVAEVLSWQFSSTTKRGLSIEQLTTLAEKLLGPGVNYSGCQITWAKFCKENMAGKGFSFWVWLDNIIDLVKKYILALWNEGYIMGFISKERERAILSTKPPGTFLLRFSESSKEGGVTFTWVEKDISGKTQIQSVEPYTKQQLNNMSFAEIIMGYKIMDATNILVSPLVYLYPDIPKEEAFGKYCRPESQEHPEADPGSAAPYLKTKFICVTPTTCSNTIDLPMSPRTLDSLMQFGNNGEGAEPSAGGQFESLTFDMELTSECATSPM
Cellular tumor antigen p53 (Homo sapiens), sequence (P04637 whole entry, looked up, the tested form may be a part): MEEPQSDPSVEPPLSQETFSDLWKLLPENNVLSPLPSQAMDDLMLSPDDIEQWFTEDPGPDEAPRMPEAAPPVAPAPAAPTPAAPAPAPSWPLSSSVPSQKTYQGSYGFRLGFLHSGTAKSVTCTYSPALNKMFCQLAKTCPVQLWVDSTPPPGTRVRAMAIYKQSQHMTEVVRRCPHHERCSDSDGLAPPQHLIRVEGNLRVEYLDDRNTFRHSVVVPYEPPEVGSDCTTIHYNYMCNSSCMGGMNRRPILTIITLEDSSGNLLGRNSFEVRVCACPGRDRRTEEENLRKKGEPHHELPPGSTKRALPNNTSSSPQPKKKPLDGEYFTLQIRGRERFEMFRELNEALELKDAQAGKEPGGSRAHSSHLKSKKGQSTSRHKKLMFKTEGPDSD
Heat shock factor protein 1 (Homo sapiens), sequence (Q00613 whole entry, looked up): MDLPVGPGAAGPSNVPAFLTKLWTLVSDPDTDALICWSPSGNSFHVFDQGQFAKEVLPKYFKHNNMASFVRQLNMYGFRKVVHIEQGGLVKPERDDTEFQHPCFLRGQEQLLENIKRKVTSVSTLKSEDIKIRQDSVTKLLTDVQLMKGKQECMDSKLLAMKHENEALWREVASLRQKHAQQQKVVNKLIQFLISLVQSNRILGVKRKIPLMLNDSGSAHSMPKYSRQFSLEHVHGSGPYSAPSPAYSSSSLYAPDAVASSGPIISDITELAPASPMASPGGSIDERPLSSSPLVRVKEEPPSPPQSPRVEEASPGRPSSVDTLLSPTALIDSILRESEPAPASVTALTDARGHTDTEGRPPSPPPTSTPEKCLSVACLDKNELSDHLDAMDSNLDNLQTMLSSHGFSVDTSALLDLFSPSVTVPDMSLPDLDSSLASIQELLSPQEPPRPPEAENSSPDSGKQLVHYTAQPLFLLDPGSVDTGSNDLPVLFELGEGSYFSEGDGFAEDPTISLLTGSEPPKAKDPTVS
Hepatocyte nuclear factor 6 (Homo sapiens), sequence (Q9UBC0 whole entry, looked up): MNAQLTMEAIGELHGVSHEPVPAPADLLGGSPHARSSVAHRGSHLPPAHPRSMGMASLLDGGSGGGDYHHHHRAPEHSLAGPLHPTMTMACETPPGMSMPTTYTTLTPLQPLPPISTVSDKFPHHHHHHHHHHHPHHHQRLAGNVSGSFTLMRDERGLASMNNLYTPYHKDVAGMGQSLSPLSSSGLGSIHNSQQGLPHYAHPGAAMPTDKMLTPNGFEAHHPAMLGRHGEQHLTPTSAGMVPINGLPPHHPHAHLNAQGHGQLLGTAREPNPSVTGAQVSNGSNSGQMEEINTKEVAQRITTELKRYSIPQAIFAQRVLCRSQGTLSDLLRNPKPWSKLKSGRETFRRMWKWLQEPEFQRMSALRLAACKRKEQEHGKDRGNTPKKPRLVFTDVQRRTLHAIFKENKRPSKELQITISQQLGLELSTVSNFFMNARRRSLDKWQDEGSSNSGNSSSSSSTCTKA
X-box-binding protein 1 (Homo sapiens), sequence (P17861 whole entry, looked up): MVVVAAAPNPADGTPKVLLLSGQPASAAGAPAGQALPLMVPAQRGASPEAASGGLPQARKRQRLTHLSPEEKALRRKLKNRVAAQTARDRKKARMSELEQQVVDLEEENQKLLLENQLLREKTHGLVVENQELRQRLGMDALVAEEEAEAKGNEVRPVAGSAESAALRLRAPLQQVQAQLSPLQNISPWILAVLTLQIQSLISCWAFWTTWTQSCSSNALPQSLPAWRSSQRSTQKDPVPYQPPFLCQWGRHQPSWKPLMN
Nuclear respiratory factor 1 (Homo sapiens), sequence (Q16656 whole entry, looked up, the tested form may be a part): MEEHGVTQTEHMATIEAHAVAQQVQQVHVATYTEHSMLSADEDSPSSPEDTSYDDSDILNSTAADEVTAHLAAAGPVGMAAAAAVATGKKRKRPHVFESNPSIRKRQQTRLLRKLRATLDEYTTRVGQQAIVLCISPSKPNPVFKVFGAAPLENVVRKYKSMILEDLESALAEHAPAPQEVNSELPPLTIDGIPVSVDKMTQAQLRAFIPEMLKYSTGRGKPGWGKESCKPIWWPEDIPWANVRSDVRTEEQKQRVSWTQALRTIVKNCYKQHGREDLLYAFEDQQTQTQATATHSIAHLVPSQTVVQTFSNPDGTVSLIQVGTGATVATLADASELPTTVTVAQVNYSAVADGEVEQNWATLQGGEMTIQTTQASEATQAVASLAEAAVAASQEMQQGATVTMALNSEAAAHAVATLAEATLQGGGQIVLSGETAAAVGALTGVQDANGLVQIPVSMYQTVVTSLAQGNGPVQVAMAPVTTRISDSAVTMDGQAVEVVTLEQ
Transcriptional activator Myb (Homo sapiens), sequence (P10242 whole entry, looked up): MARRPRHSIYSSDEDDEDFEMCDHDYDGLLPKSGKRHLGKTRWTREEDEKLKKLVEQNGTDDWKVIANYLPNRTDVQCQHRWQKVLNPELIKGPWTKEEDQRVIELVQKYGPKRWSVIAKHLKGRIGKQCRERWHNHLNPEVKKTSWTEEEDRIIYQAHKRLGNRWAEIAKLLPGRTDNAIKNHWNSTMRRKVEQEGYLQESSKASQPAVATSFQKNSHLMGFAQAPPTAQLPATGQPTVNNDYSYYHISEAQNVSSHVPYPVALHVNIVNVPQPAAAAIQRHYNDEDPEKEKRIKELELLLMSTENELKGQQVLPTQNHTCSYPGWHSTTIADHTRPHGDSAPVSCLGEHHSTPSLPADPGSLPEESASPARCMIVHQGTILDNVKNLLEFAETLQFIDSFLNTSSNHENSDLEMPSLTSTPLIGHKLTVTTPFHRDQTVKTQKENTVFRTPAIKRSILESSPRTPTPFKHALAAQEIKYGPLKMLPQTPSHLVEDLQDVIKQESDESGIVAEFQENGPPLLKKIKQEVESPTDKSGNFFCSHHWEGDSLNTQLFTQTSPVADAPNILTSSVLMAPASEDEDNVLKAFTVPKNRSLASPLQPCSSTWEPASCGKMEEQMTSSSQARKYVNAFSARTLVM
Myc proto-oncogene protein (Homo sapiens), sequence (P01106 whole entry, looked up): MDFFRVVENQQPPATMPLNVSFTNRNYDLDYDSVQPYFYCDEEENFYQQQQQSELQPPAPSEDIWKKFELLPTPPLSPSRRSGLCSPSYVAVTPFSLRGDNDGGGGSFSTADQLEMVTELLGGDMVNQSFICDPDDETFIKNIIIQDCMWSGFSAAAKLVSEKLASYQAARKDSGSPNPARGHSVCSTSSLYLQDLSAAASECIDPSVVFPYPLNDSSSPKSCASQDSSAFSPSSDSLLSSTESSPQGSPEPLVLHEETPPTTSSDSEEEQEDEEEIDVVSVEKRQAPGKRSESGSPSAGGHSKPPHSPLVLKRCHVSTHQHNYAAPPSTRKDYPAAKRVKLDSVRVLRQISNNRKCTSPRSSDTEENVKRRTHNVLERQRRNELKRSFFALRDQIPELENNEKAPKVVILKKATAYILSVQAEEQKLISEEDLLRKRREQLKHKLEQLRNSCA

As to `CC1CCC(=O)O1` (stereo unspecified), the result in [1], in [2], in assay [3], in [4], in assay [5] and in assay [6] was inactive. In addition, the compound was classed as inactive in assay [7], in assay [8], in [9], in assay [10], in assay [11] and in [12]. Moreover, the call in assay [13], in assay [14], in [15], in [16], in assay [17] and in assay [18] was inactive. For the same compound, the compound was called inactive in [19] and in assay [20].
In the case of `O=C(CCN1CC1)OCC(CO)(COC(=O)CCN1CC1)COC(=O)CCN1CC1`, the compound was called inactive in [1], in assay [2], in assay [4], in [5], in assay [6] and in assay [7]. For the same compound, the call in [9], in assay [10], in assay [11], in assay [13], in [14] and in [15] was inactive. In addition, the compound was called inactive in [16], in [17], in assay [18], in assay [19] and in assay [20].
Take `COC(=O)COc1ccc(Cl)cc1Cl`: the compound was classed as inactive in assay [1], in [3], in assay [4], in [5], in assay [6] and in assay [7]. The compound was classed as inactive in assay [8], in [9], in assay [10], in assay [11], in assay [12] and in [13]. Moreover, the call in assay [14], in [15], in [16], in assay [17], in assay [18] and in [19] was inactive. Further, in [20], the compound was called inactive.
For the compound `COc1cc(OC)c(OC)cc1C=O`, the compound was classed as inactive in assay [1], in assay [3], in assay [4], in [5], in assay [6] and in assay [7]. The outcome in [8], in assay [9], in [10], in assay [11], in assay [12] and in assay [13] was inactive. The result in assay [14], in [15], in assay [16], in assay [17], in [18] and in [19] was inactive. Further, in assay [20], the result was inactive.
`O=C(NC(=O)c1c(F)cccc1F)Nc1ccc(Oc2ccc(C(F)(F)F)cc2Cl)cc1F`: the AC50 is 26300 nM (active) in assay [2] and 34500 nM (active) in assay [18]. Further, the outcome in [3], in assay [4], in [5], in assay [6], in assay [7] and in assay [8] was inactive. In addition, the call in assay [9], in assay [10], in assay [11], in assay [12], in [13] and in assay [14] was inactive. In addition, the compound was classed as inactive in [15], in [16], in assay [17], in assay [19] and in assay [20].
For the compound `O=[N+]([O-])O.O=[N+]([O-])O.[Cd]`, the AC50 in assay [1] was 873 nM (active); in [2], 1030 nM (active); in assay [5], 1420 nM (active); in assay [7], 11100 nM (active); in assay [13], 1430 nM (active); in assay [15] it was 4620 nM (active). Also, the figures for the AC50 in assay [16], in assay [18] and in assay [19] were 962 nM (active), 4120 nM (active) and 1160 nM (active), respectively. Besides, the compound was classed as inactive in [3], in [4], in [9], in assay [10], in assay [11] and in assay [14].
In the case of `NNc1ccccc1`, the call in [1], in assay [2], in [3], in assay [4], in assay [5] and in assay [6] was inactive. Moreover, the compound was called inactive in assay [8], in assay [9], in assay [10], in [11], in [13] and in [14]. The compound was classed as inactive in assay [15], in [16], in assay [17] and in assay [19]. In [18], the AC50 was 47100 nM (active).

For orientation: AC50 means the concentration at which the activity in the assay is half-maximal.
